{"source": "PubChem BioAssay (NCI)", "note": "This is part of a sample that, as a whole, favours compounds with a hit. Of some 83,000 tested, about 20% had one in any assay.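 For each line, cells grew in 96-well plates with the test compound present at a single concentration for 48 hours.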 Active and inactive are the calls of the source. The calls were made as follows: active = growth percent below 10; inactive = the rest."}
{"tested_on": "K-562 leukemia", "assay": "NCI-60 one-dose screen, 48 h (100 = growth as untreated, 0 = no growth, -100 = all killed)", "settings": "10 µM unless noted"}
{"smiles": "O=C(/C=C/c1ccc2ccccc2c1)Nc1ncc(Cc2ccccc2)s1", "growth": "70.6% (inactive)"}
{"smiles": "O=C1c2cc3c(cc2-c2c1c1ccc(F)cc1c(=O)n2CCCN1CCOCC1)OCO3", "growth": "41.6% (inactive)"}
{"smiles": "C=C1CC[C@@H](C(=O)OC)Cc2nc(C)ccc21", "growth": "101% (inactive)"}
{"smiles": "CCN1CCN(C(=O)[C@]23CCC(C)(C)C[C@@H]2C2=CC[C@@H]4[C@@]5(C)C/C(=C/c6cccnc6)C(=O)C(C)(C)[C@@H]5CC[C@@]4(C)[C@]2(C)CC3)CC1", "growth": "6.69% (active)"}
{"smiles": "Nc1c(C(=O)Nc2cccc3ccccc23)sc2nc3c(cc12)CCCC3", "growth": "9.59% (active)"}
{"smiles": "CC(C)(C)c1cc(-n2c(-c3ccc(Cl)cc3)nc3cc(C(=O)Nc4ccc(Cl)cc4)ccc32)n[nH]1", "growth": "41.2% (inactive)"}
{"smiles": "Fc1ccc(Nc2nnc(-c3ccc(Cl)cc3)o2)cc1", "growth": "70.6% (inactive)"}
{"smiles": "O=C1/C(=C\\c2ccc(Br)o2)SC(=S)N1CCc1ccc(O)cc1", "growth": "65.6% (inactive)"}
{"smiles": "CC(=O)c1c(C)[nH]c(-c2nc3ccc(N4CCN(C)CC4)cc3[nH]2)c1-c1ccc2c(c1)OCCO2", "growth": "31.2% (inactive)"}
{"smiles": "COc1ccc2[nH]c(-c3ccc(Cl)cc3)cc(=O)c2c1", "growth": "97.4% (inactive)"}
{"smiles": "CCC1C(=O)COC1=O", "note": "(stereo unspecified)", "growth": "92% (inactive)"}
{"smiles": "COc1ccc(O)c(-c2cc(-c3ccc(Cl)cc3)c(C#N)c(=O)[nH]2)c1", "growth": "23.5% (inactive)"}
{"smiles": "C=C(C)[C@@H]1CC[C@]2(C)[C@H](CC[C@@H]3[C@H]4[C@H]5OC[C@@]4(CCC5(C)C)CC[C@]32C)[C@@]1(C)CCCN", "growth": "3.82% (active)"}
{"smiles": "CN1CCN(CCOc2ccc(-c3cnc4c(-c5cccc(F)c5)cnn4c3)cc2)CC1", "growth": "-33.6% (active)"}
{"smiles": "Cc1cc(N(CCNc2ccnc3cc(Cl)ccc23)Cc2ccco2)nc(Cl)n1", "growth": "-54.5% (active)"}
{"smiles": "COc1ccc(CCN2C(=O)C(C)(C)SC2=S)cc1OC", "growth": "100% (inactive)"}
{"smiles": "Cc1cc2nc3c4cc(O)ccc4n(CCN(C)C)c3nc2cc1C", "growth": "7.53% (active)"}
{"smiles": "CCCCC(=O)OC1CCCCC1C", "note": "(stereo unspecified)", "growth": "98.8% (inactive)"}
{"smiles": "COc1ccc2c(c1)c(-c1nc(-c3c[nH]c4ncccc34)cs1)cn2CCCN1CCCCC1", "growth": "-58.8% (active)"}
{"smiles": "CC(=O)c1c(C)[nH]c(-c2nc3ccc(N4CCN(C)CC4)cc3[nH]2)c1-c1ccc(OCC2CCOCC2)cc1", "growth": "22.4% (inactive)"}
{"smiles": "Cc1nc([P+](c2ccccc2)(c2ccccc2)c2ccccc2)c(Sc2sc(-c3ccccc3)nc2[P+](c2ccccc2)(c2ccccc2)c2ccccc2)o1", "growth": "9.67% (active)"}
{"smiles": "NNC(=O)c1nc2ccccc2[nH]1", "growth": "87.2% (inactive)"}
{"smiles": "O=P(O)(c1ccccc1)c1ccccc1I", "growth": "93.8% (inactive)"}
{"smiles": "COc1ccc(OC)c(-c2c(C#N)c(-c3ccco3)nc3c2c(-c2ccccc2)nn3-c2ccccc2)c1", "growth": "105% (inactive)"}
{"smiles": "CNC(=O)c1cc(Oc2ccc3nc(NC(=O)Nc4ccc(Cl)cc4)sc3c2)ccn1", "growth": "65.6% (inactive)"}
{"smiles": "Clc1cc(Cl)cc(Nc2ccc3c(OCCCN4CCOCC4)cccc3n2)c1", "growth": "-33.9% (active)"}
{"smiles": "N#CC1=C(N)Oc2c(c(N)nn2-c2ccccc2)C1c1ccc(Cl)cc1Cl", "note": "(stereo unspecified)", "growth": "89.6% (inactive)"}
{"smiles": "CC(C)(C)c1ccc(OCCCCCCCN2CCNCC2)cc1", "growth": "0.406% (active)"}
{"smiles": "Cc1cc(Cl)nc(N(CCCNc2ccnc3cc(Cl)ccc23)Cc2ccco2)n1", "growth": "0.302% (active)"}
{"smiles": "CC1(C)NCCC[C@]2(C)[C@H]3CC[C@@H]4[C@H]5[C@H](C(=O)/C=C/c6ccccn6)CC[C@]5(CO)CC[C@@]4(C)[C@]3(C)CC[C@@H]12", "growth": "-2.17% (active)"}
{"smiles": "NCCNc1nc(-c2ccccc2)nc2nc(-c3ccccc3)oc12", "growth": "24.2% (inactive)"}
{"smiles": "COc1cnc2c(c1)C(=O)c1c-2n(CCCNC(C)C)c(=O)c2cc([N+](=O)[O-])ccc12", "growth": "-14.4% (active)"}
{"smiles": "COc1cnc2c(c1)C(=O)c1c-2n(CCCNC2=NCCS2)c(=O)c2cc([N+](=O)[O-])ccc12", "growth": "-14.9% (active)"}
{"smiles": "CCC(c1ccc(OC)cc1)C(CC)c1ccc(O)c(CN2CCCCC2)c1", "note": "(stereo unspecified)", "growth": "15.4% (inactive)"}
{"smiles": "COc1cc2nc(Cl)nc(Nc3cccc(C(=O)/C=C/c4ccccc4)c3)c2cc1OC", "growth": "9.16% (active)"}
{"smiles": "CC1(C)C(=O)/C(=C\\c2ccco2)C[C@]2(C)[C@H]3CC[C@@H]4[C@@H](C(=O)/C=C/c5ccco5)CC[C@@]4(C)[C@]3(C)CC[C@@H]12", "growth": "85.6% (inactive)"}
{"smiles": "CCCC1CCCCN1C(=O)OCC(C)C", "note": "(stereo unspecified)", "growth": "103% (inactive)"}
{"smiles": "Cc1ccc(-c2nn(Cc3cn(-c4cc(C)nc5ccccc45)nn3)c3ncnc(N)c23)cc1", "growth": "53.2% (inactive)"}
{"tested_on": "MALME-3M melanoma", "assay": "NCI-60 one-dose screen, 48 h (100 = growth as untreated, 0 = no growth, -100 = all killed)", "settings": "10 µM unless noted"}
{"smiles": "O=C(/C=C/c1ccc2ccccc2c1)Nc1ncc(Cc2ccccc2)s1", "growth": "51% (inactive)"}
{"smiles": "O=C1c2cc3c(cc2-c2c1c1ccc(F)cc1c(=O)n2CCCN1CCOCC1)OCO3", "growth": "101% (inactive)"}
{"smiles": "C=C1CC[C@@H](C(=O)OC)Cc2nc(C)ccc21", "growth": "105% (inactive)"}
{"smiles": "CCN1CCN(C(=O)[C@]23CCC(C)(C)C[C@@H]2C2=CC[C@@H]4[C@@]5(C)C/C(=C/c6cccnc6)C(=O)C(C)(C)[C@@H]5CC[C@@]4(C)[C@]2(C)CC3)CC1", "growth": "30.3% (inactive)"}
{"smiles": "Nc1c(C(=O)Nc2cccc3ccccc23)sc2nc3c(cc12)CCCC3", "growth": "78% (inactive)"}
{"smiles": "CC(C)(C)c1cc(-n2c(-c3ccc(Cl)cc3)nc3cc(C(=O)Nc4ccc(Cl)cc4)ccc32)n[nH]1", "growth": "75.4% (inactive)"}
{"smiles": "Fc1ccc(Nc2nnc(-c3ccc(Cl)cc3)o2)cc1", "growth": "95.6% (inactive)"}
{"smiles": "O=C1/C(=C\\c2ccc(Br)o2)SC(=S)N1CCc1ccc(O)cc1", "growth": "69% (inactive)"}
{"smiles": "CC(=O)c1c(C)[nH]c(-c2nc3ccc(N4CCN(C)CC4)cc3[nH]2)c1-c1ccc2c(c1)OCCO2", "growth": "33.7% (inactive)"}
{"smiles": "COc1ccc2[nH]c(-c3ccc(Cl)cc3)cc(=O)c2c1", "growth": "98.6% (inactive)"}
{"smiles": "CCC1C(=O)COC1=O", "note": "(stereo unspecified)", "growth": "99.3% (inactive)"}
{"smiles": "COc1ccc(O)c(-c2cc(-c3ccc(Cl)cc3)c(C#N)c(=O)[nH]2)c1", "growth": "105% (inactive)"}
{"smiles": "C=C(C)[C@@H]1CC[C@]2(C)[C@H](CC[C@@H]3[C@H]4[C@H]5OC[C@@]4(CCC5(C)C)CC[C@]32C)[C@@]1(C)CCCN", "growth": "-48.5% (active)"}
{"smiles": "CN1CCN(CCOc2ccc(-c3cnc4c(-c5cccc(F)c5)cnn4c3)cc2)CC1", "growth": "60.6% (inactive)"}
{"smiles": "Cc1cc(N(CCNc2ccnc3cc(Cl)ccc23)Cc2ccco2)nc(Cl)n1", "growth": "-64.6% (active)"}
{"smiles": "COc1ccc(CCN2C(=O)C(C)(C)SC2=S)cc1OC", "growth": "96.2% (inactive)"}
{"smiles": "Cc1cc2nc3c4cc(O)ccc4n(CCN(C)C)c3nc2cc1C", "growth": "-61.6% (active)"}
{"smiles": "CCCCC(=O)OC1CCCCC1C", "note": "(stereo unspecified)", "growth": "94.6% (inactive)"}
{"smiles": "COc1ccc2c(c1)c(-c1nc(-c3c[nH]c4ncccc34)cs1)cn2CCCN1CCCCC1", "growth": "-70.9% (active)"}
{"smiles": "CC(=O)c1c(C)[nH]c(-c2nc3ccc(N4CCN(C)CC4)cc3[nH]2)c1-c1ccc(OCC2CCOCC2)cc1", "growth": "20.7% (inactive)"}
{"smiles": "Cc1nc([P+](c2ccccc2)(c2ccccc2)c2ccccc2)c(Sc2sc(-c3ccccc3)nc2[P+](c2ccccc2)(c2ccccc2)c2ccccc2)o1", "growth": "6.38% (active)"}
{"smiles": "NNC(=O)c1nc2ccccc2[nH]1", "growth": "107% (inactive)"}
{"smiles": "O=P(O)(c1ccccc1)c1ccccc1I", "growth": "87.5% (inactive)"}
{"smiles": "COc1ccc(OC)c(-c2c(C#N)c(-c3ccco3)nc3c2c(-c2ccccc2)nn3-c2ccccc2)c1", "growth": "112% (inactive)"}
{"smiles": "CNC(=O)c1cc(Oc2ccc3nc(NC(=O)Nc4ccc(Cl)cc4)sc3c2)ccn1", "growth": "17.7% (inactive)"}
{"smiles": "Clc1cc(Cl)cc(Nc2ccc3c(OCCCN4CCOCC4)cccc3n2)c1", "growth": "71% (inactive)"}
{"smiles": "N#CC1=C(N)Oc2c(c(N)nn2-c2ccccc2)C1c1ccc(Cl)cc1Cl", "note": "(stereo unspecified)", "growth": "104% (inactive)"}
{"smiles": "CC(C)(C)c1ccc(OCCCCCCCN2CCNCC2)cc1", "growth": "-50.4% (active)"}
{"smiles": "Cc1cc(Cl)nc(N(CCCNc2ccnc3cc(Cl)ccc23)Cc2ccco2)n1", "growth": "4.4% (active)"}
{"smiles": "CC1(C)NCCC[C@]2(C)[C@H]3CC[C@@H]4[C@H]5[C@H](C(=O)/C=C/c6ccccn6)CC[C@]5(CO)CC[C@@]4(C)[C@]3(C)CC[C@@H]12", "growth": "73.6% (inactive)"}
{"smiles": "NCCNc1nc(-c2ccccc2)nc2nc(-c3ccccc3)oc12", "growth": "102% (inactive)"}
{"smiles": "COc1cnc2c(c1)C(=O)c1c-2n(CCCNC(C)C)c(=O)c2cc([N+](=O)[O-])ccc12", "growth": "-58.2% (active)"}
{"smiles": "COc1cnc2c(c1)C(=O)c1c-2n(CCCNC2=NCCS2)c(=O)c2cc([N+](=O)[O-])ccc12", "growth": "-60.6% (active)"}
{"smiles": "CCC(c1ccc(OC)cc1)C(CC)c1ccc(O)c(CN2CCCCC2)c1", "note": "(stereo unspecified)", "growth": "28.1% (inactive)"}
{"smiles": "COc1cc2nc(Cl)nc(Nc3cccc(C(=O)/C=C/c4ccccc4)c3)c2cc1OC", "growth": "78% (inactive)"}
{"smiles": "CC1(C)C(=O)/C(=C\\c2ccco2)C[C@]2(C)[C@H]3CC[C@@H]4[C@@H](C(=O)/C=C/c5ccco5)CC[C@@]4(C)[C@]3(C)CC[C@@H]12", "growth": "1.28% (active)"}
{"smiles": "CCCC1CCCCN1C(=O)OCC(C)C", "note": "(stereo unspecified)", "growth": "107% (inactive)"}
{"smiles": "Cc1ccc(-c2nn(Cc3cn(-c4cc(C)nc5ccccc45)nn3)c3ncnc(N)c23)cc1", "growth": "52.5% (inactive)"}
